Measurements as given in PubChem BioAssay (Tox21).
Results filed as inconclusive are left out. Calls of active or inactive are those of the source. Unless noted, calls follow the shape of the dose curve; as a rule, active = well fitted curve in the direction sought with a large enough effect in the repeat runs; inconclusive = weak or mixed curves; inactive = no such curve, though single readings can be large; an effect the other way counts as inactive or inconclusive.

How the values were obtained:
[1] = qHTS assay to identify small molecule antagonists of the estrogen related receptor (ERR) signaling pathway from Tox21 library - cell viability counter screen (AID 1224834); also: nearly all actives have a fitted effect of over 30% in size
Summary of the method: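 ERR cells, 2,000/well; 6 h settle at 37 C/5% CO2; pin-tool compound transfer in DMSO; 17.5 h at 37 C; CellTiter-Fluor, 30 min; fluorescence intensity.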

[2] = target: Luciferin 4-monooxygenase (Photinus pyralis) (UniProt P08659); assay: qHTS assay to identify small molecule inhibitors of firefly luciferase (AID 1224835); also: nearly all actives have a fitted effect of over 25% in size
Chain of Luciferin 4-monooxygenase (Photinus pyralis) (P08659 whole entry, looked up): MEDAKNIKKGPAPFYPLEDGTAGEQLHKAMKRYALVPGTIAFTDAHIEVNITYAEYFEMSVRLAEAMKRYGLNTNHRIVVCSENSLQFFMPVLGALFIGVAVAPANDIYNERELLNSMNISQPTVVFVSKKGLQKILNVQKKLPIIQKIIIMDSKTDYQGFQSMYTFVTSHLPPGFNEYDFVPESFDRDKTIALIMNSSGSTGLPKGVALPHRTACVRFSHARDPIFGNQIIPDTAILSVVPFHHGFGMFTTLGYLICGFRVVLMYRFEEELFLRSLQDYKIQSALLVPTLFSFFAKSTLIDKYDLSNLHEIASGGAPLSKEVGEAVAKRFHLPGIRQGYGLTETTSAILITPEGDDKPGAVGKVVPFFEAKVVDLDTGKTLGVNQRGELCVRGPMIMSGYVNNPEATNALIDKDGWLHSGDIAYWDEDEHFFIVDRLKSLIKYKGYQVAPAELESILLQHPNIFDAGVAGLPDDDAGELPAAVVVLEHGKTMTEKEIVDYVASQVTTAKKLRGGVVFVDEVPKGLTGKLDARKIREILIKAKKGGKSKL
Summary of the method: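 Quantitative HTS format; KM concentrations of both substrates. Purified P. pyralis FLuc activity quantified from luminescence images.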

[3] = qHTS assay to identify small molecule agonists of the constitutive androstane receptor (CAR) signaling pathway - cell viability counter screen (AID 1224836); also: nearly all actives have a fitted effect of over 45% in size
Summary of the method: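 HepG2 cells stably carrying hCAR and a CYP2B6-2.2kb reporter; 15-concentration compounds plus PK11195 (final 0.75 uM), 23 hr at 37 C/5% CO2. Viability read by CellTiter-Fluor fluorescence.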

[4] = qHTS assay to identify small molecule antagonists of the constitutive androstane receptor (CAR) signaling pathway - cell viability counter screen (AID 1224837); also: nearly all actives have a fitted effect of over 45% in size
Summary of the method: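 Viability was measured with CellTiter-Fluor in a HepG2 line carrying stably transfected hCAR and a CYP2B6-2.2kb construct. Cells were exposed for 23 hr at 37 C to 15 compound concentrations with 50 nM CITCO as agonist.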

[5] = qHTS assay to identify small molecule antagonists of the estrogen related receptor signaling pathway with the pleiotropic PPARgamma coactivator (PGC) from Tox21 10K library - cell viability counter screen (AID 1224840; active = well fitted cell-killing curve with a large enough effect in the repeat runs, not every such curve was filed as active; also: nearly all actives have a fitted effect of over 40% in size)
Summary of the method: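 Multiplexed viability counter screen in the PGC/ERR cell line: cells treated with DMSO-dissolved compounds for 17.5 hours at 37 C, then viability measured as CellTiter-Fluor fluorescence.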

[6] = target: Thyrotropin receptor (Homo sapiens) (UniProt P16473); assay: qHTS assay to identify small molecule agonists of the thyroid stimulating hormone receptor (TSHR) signaling pathway (AID 1224843; calls by dose curve; also: nearly all actives have a fitted effect of over 45% in size)
Chain of Thyrotropin receptor (Homo sapiens) (P16473 whole entry, looked up): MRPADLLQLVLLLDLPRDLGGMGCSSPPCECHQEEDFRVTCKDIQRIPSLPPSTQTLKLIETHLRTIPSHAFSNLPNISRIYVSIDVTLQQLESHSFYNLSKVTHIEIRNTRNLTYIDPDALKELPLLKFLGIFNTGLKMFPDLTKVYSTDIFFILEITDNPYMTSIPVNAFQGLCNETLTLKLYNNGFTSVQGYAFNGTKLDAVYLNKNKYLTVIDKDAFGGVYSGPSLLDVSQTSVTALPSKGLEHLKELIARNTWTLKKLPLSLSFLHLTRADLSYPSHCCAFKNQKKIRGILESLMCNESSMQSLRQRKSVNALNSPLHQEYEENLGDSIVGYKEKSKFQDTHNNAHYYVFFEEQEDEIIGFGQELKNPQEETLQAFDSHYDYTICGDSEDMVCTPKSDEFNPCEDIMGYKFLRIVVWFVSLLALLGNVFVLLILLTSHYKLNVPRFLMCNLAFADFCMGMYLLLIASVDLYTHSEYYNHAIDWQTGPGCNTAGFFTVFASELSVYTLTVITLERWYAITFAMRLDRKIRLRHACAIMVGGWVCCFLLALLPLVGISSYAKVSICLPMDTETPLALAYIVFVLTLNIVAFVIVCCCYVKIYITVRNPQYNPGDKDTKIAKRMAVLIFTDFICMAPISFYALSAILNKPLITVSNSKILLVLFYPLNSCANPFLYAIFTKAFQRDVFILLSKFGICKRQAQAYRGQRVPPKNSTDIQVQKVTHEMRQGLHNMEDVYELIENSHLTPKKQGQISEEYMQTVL
Summary of the method: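 Using 15 concentrations per compound in triplicate, cAMP production was monitored in TSHR-HEK293 cells after 30 min compound incubation at RT; HTRF reagents followed, with fluorescence intensity recorded after 1 h.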

[7] = qHTS assay to identify small molecule agonists of the hypoxia (HIF-1) signaling pathway - cell viability counter screen (AID 1224844; calls by dose curve; also: nearly all actives have a fitted effect of over 50% in size)
Summary of the method: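 Cytotoxicity was measured in parallel with the HRE-driven beta-lactamase readout: after 17 hrs of compound exposure at 37C, HRE-bla ME-180 cells received CellTiter-Glo and luminescence was recorded 30 min later.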

[8] = qHTS assay to identify small molecule agonists of the hypoxia (HIF-1) signaling pathway (AID 1224846; active = well fitted activation curve with a large enough effect in the signal ratio in the repeat runs, not every such curve was filed as active; the % refers to the signal ratio)
Summary of the method: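 Compounds from the Tox21 10K library, dissolved in DMSO, are tested for induction of a hypoxia response element–controlled beta-lactamase reporter in ME-180 cells. Exposure lasts 17 hrs at 37C after a 5 hr settling period, followed by CCF4-AM FRET substrate.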

[9] = qHTS assay to identify small molecule agonists of H2AX - cell viability counter screen (AID 1224847; calls by dose curve; also: top concentration of the series differs between compounds; nearly all actives have a fitted effect of over 30% in size)
Summary of the method: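 CHO-K1 cells plated overnight at 37C, then exposed 3 h at 37C to compounds at 15 concentrations (0.76% DMSO final). Viability by CellTiter-Glo luminescence after 30 min at room temperature.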

[10] = qHTS RealTime-Glo MT Cell Viability Assay in HepG2 cells - 24 hour (AID 1224867); also: nearly all actives have a fitted effect of over 50% in size
Summary of the method: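 Cells + NanoLuc/prosubstrate dispensed (600 cells/well) → 5 h at 37 C/5% CO2 → compounds in DMSO transferred → 40 h incubation at 37 C, luminescence read at 0, 8, 16, 24, 32, 40 h.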

[11] = qHTS RealTime-Glo MT Cell Viability Assay in HEK293 cells - 32 hour (AID 1224868); also: top concentration of the series differs between compounds; nearly all actives have a fitted effect of over 50% in size
Summary of the method: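 Tox21 10K qHTS, HEK293, 600 cells/well, RealTime-Glo reagent co-dispensed with cells; 5 h preincubation, compound by pintool, 37 C, luminescence at 0–40 h.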

[12] = A CellTox Green Cytotoxicity Assay to monitor cytotoxicity in HEK293 cells - 0 hour (AID 1224869); also: nearly all actives have a fitted effect of over 50% in size
Summary of the method: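 Cells (HEK293, 600/well) and dye reagent are dispensed together. After 5 h at 37 C, 23 nL compound is pinned in. Plates stay at 37 C for 40 h with fluorescence read at 0h, 8h, 16h, 24h, 32h and 40h.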

[13] = qHTS RealTime-Glo MT Cell Viability Assay in HepG2 cells - 40 hour (AID 1224870); also: nearly all actives have a fitted effect of over 50% in size
Summary of the method: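 HepG2 cells mixed with RealTime-Glo MT reagents (NanoLuc plus cell-permeant prosubstrate) were seeded at 600 cells/well, incubated 5 h at 37 C/5% CO2, then pinned with compounds in DMSO; nonlytic luminescence tracked viability during 40 h treatment.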

[14] = qHTS assay to identify small molecule agonists of H2AX (AID 1224845; active = well fitted activation curve with a large enough effect in the signal ratio in the repeat runs, not every such curve was filed as active; the % refers to the signal ratio)
Summary of the method: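 Wild-type CHO-K1 cells plated overnight, then exposed 3 hr at 37C to compounds at 15 concentrations (0.76% DMSO). Lysed, then HTRF anti-pH2AX(S139)-cryptate/anti-H2AX-d2 detection after 24 hr at room temperature; emissions 665 and 620 nm.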

[15] = target: Nuclear receptor subfamily 1 group I member 3 (Homo sapiens) (UniProt Q14994); assay: qHTS assay to identify small molecule agonists of the constitutive androstane receptor (CAR) signaling pathway (AID 1224839); also: nearly all actives have a fitted effect of over 15% in size; also: potency is read from the fitted curve at half-maximal effect
Chain of Nuclear receptor subfamily 1 group I member 3 (Homo sapiens) (Q14994 whole entry, looked up): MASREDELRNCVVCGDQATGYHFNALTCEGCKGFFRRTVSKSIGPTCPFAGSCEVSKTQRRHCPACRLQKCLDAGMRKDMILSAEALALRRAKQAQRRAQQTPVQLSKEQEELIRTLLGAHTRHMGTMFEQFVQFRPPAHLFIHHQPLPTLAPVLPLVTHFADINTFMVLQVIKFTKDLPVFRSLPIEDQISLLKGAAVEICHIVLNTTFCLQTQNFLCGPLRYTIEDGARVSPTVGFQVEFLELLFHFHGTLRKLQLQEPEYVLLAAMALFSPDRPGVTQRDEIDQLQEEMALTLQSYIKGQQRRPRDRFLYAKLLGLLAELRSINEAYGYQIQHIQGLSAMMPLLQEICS
Summary of the method: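 HepG2 cells stably co-transfected with hCAR and a CYP2B6-2.2kb luciferase reporter; compounds at 15 concentrations with 0.75 uM PK11195 present. After 24 hr at 37 C, luciferase read by ONE-Glo luminescence.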

[16] = qHTS assay to identify small molecule antagonists of the estrogen related receptor signaling pathway with the pleiotropic PPARgamma coactivator (PGC) from Tox21 10K library (AID 1224841; call rule not given here)
Summary of the method: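 Steps: plate 2,000 PGC/ERR cells per well; incubate 6 h at 37 C with 5% CO2; transfer compounds from DMSO stocks by pin tool; incubate 18 h at 37 C; add One-Glo; measure luminescence 30 min later.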

[17] = qHTS assay to identify small molecule agonists of the estrogen related receptor signaling pathway with the pleiotropic PPARgamma coactivator (PGC) from Tox21 10K library (AID 1224842); also: nearly all actives have a fitted effect of over 15% in size
Summary of the method: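 PGC/ERR reporter cells (NTP line) were seeded 2,000 per well, rested 6 h at 37 C/5% CO2, then pin-dosed with compounds in DMSO for 18 h at 37 C; luciferase read by One-Glo luminescence after 30 min at room temperature.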

[18] = qHTS assay to identify small molecule antagonists of the estrogen related receptor (ERR) signaling pathway from Tox21 library (AID 1224848); also: nearly all actives have a fitted effect of over 50% in size
Summary of the method: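 Tox21 10K compounds in DMSO tested for ERR pathway antagonism in NTP's ERR cell line; 18 h, 37 C exposure; ONE-Glo luminescence.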

[19] = qHTS assay to identify small molecule agonists of the estrogen related receptor (ERR) signaling pathway from Tox21 library (AID 1224849; calls by dose curve; also: nearly all actives have a fitted effect of over 15% in size); conditions: ERR reporter cell line, ONE-Glo luciferase, 18 h; at 92.4 µM (top of the series) unless noted
Summary of the method: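 Cells carrying the ERR reporter were plated and allowed to settle for 6 h, exposed to library compounds for 18 h at 37 C, then lysed with ONE-Glo and luminescence measured.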

[20] = target: Nuclear receptor subfamily 1 group I member 3 (Homo sapiens) (UniProt Q14994); assay: qHTS assay to identify small molecule antagonists of the constitutive androstane receptor (CAR) signaling pathway (AID 1224838);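 also: HepG2 cells stably expressing hCAR with CYP2B6 luciferase reporter stimulated by CITCO; nearly all actives have a fitted effect of over 40% in size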
Summary of the method: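 Antagonist mode used CITCO at a final 50 nM to activate CAR in human hepatoma HepG2 cells carrying stable hCAR and a 2.2 kb CYP2B6 promoter-luciferase construct. Compounds were tested at 15 concentrations over 24 h, with luminescence as the end point.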
% is scaled to controls: 0 for no effect and ±100 for the full control effect.

OCC(O)[C@@H](O)[C@H](O)[C@H](O)CO[C@H]1O[C@H](CO)[C@@H](O)[C@H](O)[C@H]1O (stereo not given in full)
inactive: Potency [1] | Potency [2] | outcome [3] | outcome [4] | outcome [5] | outcome [6] | Potency [7] | outcome [8] | Potency [9] | outcome [10] | Potency [11] | Potency [12] | Potency [13]

COc1cc(C(=O)N2CCOCC2)cc(OC)c1OC
inactive: Potency [1] | Potency [2] | outcome [3] | outcome [4] | outcome [5] | Potency [7] | outcome [14] | Potency [9] | outcome [10] | Potency [11] | Potency [12] | Potency [13]

OCCN1C[C@H](O)[C@@H](O)[C@H](O)[C@H]1CO
inactive: Potency [1] | Potency [2] | outcome [3] | outcome [4] | outcome [5] | outcome [6] | outcome [14] | outcome [8] | Potency [9] | outcome [10] | Potency [11] | Potency [12] | Potency [13]

Cc1ccccc1C(=O)O
inactive: Potency [1] | Potency [2] | outcome [3] | outcome [4] | outcome [5] | outcome [6] | Potency [7] | outcome [14] | outcome [10] | Potency [11] | Potency [12] | Potency [13]

O=C(CCOCCOCCOCCOCCC(=O)Nc1c(I)cc(I)c(C(=O)O)c1I)Nc1c(I)cc(I)c(C(=O)O)c1I
inactive: Potency [1] | Potency [2] | outcome [3] | outcome [4] | outcome [6] | Potency [7] | outcome [14] | outcome [8] | Potency [9] | outcome [10] | Potency [11] | Potency [12] | Potency [13]

O=C(O)C1CCC1
inactive: Potency [1] | Potency [2] | outcome [3] | outcome [4] | outcome [5] | outcome [6] | Potency [7] | outcome [8] | Potency [9] | outcome [10] | Potency [11] | Potency [12] | Potency [13]

FC(F)(F)C(F)(F)C(F)(F)C(F)(F)C(F)(F)C(F)(F)C(F)(F)C(F)(F)C(F)(F)C(F)(F)F
inactive: viability change, negative = cytotoxic [1] 3.38% [at 8.39 µM] | activity change, negative = inhibition [2] -2.43% [at 10.5 µM] | viability change, negative = cytotoxic [3] 1.23% [at 8.39 µM] | activity change, negative = cytotoxicity [4] 0.303% [at 8.39 µM] | viability change, negative = cytotoxic [5] -2.77% [at 8.39 µM] | activation [6] 1.03% [at 8.39 µM] | activity change, negative = cytotoxicity [7] -0.544% [at 6.97 µM] | activation [8] -1.11% [at 7.01 µM] | activity change, negative = cytotoxicity [10] -0.167% [at 6.97 µM] | activity change, negative = cytotoxic [11] -3.25% [at 6.97 µM] | cytotoxicity [12] -6.11% [at 6.97 µM]

C[C@H]1O[C@@H](n2cc(F)c(=O)[nH]c2=O)[C@H](O)[C@@H]1O
inactive: Potency [1] | Potency [2] | outcome [3] | Potency [15] | outcome [5] | Potency [16] | Potency [17] | outcome [6] | Potency [7] | Potency [9] | Potency [18] | activity change, positive = activation [19] 2.35% [at 42.5 µM] | outcome [10] | Potency [11] | Potency [12] | Potency [13]

CCOC(=O)Cn1c(=O)sc2cccc(Cl)c21
active: Potency [15] 54.5 µM
inactive: Potency [1] | Potency [2] | outcome [3] | Potency [20] | outcome [5] | Potency [16] | Potency [17] | Potency [7] | outcome [14] | outcome [8] | Potency [18] | activity change, positive = activation [19] -12% | Potency [11] | Potency [12] | Potency [13]

NS(=O)(=O)c1cc(C2(O)NC(=O)c3ccccc32)ccc1Cl (stereo not given)
inactive: Potency [1] | Potency [2] | outcome [3] | outcome [4] | outcome [5] | outcome [6] | Potency [7] | outcome [14] | Potency [9] | Potency [11] | Potency [12] | Potency [13]

NC(N)=NS(=O)(=O)c1ccc(N)cc1
inactive: Potency [1] | Potency [2] | outcome [3] | outcome [4] | outcome [6] | outcome [14] | Potency [9] | outcome [10] | Potency [11] | Potency [12] | Potency [13]

O=C(O)c1ccc[n+]([O-])c1
inactive: Potency [1] | Potency [2] | outcome [3] | outcome [4] | outcome [6] | Potency [7] | outcome [14] | outcome [8] | Potency [11] | Potency [12] | Potency [13]

COc1cccc(Br)c1
inactive: Potency [1] | Potency [2] | outcome [3] | outcome [4] | Potency [16] | Potency [17] | outcome [6] | Potency [7] | outcome [14] | outcome [8] | Potency [9] | Potency [18] | activity change, positive = activation [19] 0.21% | outcome [10] | Potency [11] | Potency [12] | Potency [13]

CCCCC=O
inactive: Potency [1] | Potency [2] | outcome [3] | outcome [4] | outcome [5] | outcome [6] | outcome [14] | outcome [8] | Potency [9] | Potency [11] | Potency [12] | Potency [13]

O=C(O)/C=C/c1ccc(Cn2ccnc2)cc1
inactive: Potency [1] | Potency [2] | outcome [3] | outcome [4] | outcome [5] | Potency [7] | outcome [14] | outcome [10] | Potency [11] | Potency [12]

Cc1cc(C)c(NC(=O)CN(CC(=O)O)CC(=O)O)c(C)c1Br
inactive: Potency [1] | Potency [2] | outcome [3] | Potency [15] | outcome [5] | Potency [7] | outcome [14] | Potency [9] | outcome [10] | Potency [11] | Potency [12] | Potency [13]

NCCNC(=O)c1ccc(Cl)cn1
inactive: Potency [1] | Potency [2] | outcome [3] | outcome [5] | Potency [16] | Potency [17] | outcome [6] | Potency [7] | outcome [14] | outcome [8] | Potency [18] | activity change, positive = activation [19] -0.271% [at 42.5 µM] | outcome [10] | Potency [11] | Potency [12] | Potency [13]
